This passage reports outcome and AC50 results from PubChem BioAssay (EPA / NIEHS).

Where “and” joins values, the source holds several entries; their conditions need not be identical. Equal values may be shown once. More than one record can exist for a structure, and the calls need not agree. Calls of active or inactive are those of the source. Rule for the calls: active = hit-call score of the fitted dose curve at least 0.9, where 1 is the maximum; inactive = score below 0.9.

Read-out in assay [1]: Interleukin 17F (IL17F), IL17F (gene 112744)
The experiment in a line: BSK_BT_xIL17F: BioMAP Diversity Plus: BT Assay for Interleukin 17F (IL17F) Biomarker Activity (AID 2284243). To be noted: primary human B cells with PBMC. Put shortly:
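Secreted IL-17F, read on LumineX xMAP beads, was taken as the endpoint. Cultures combined human B cells and peripheral blood mononuclear cells, sampled 24 hours after dosing, with DMSO serving as negative control.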

Read-out in assay [2]: Collagen IV, COL4A1 (gene 1282)
Briefly: BSK_MyoF_CollagenIV: BioMAP Diversity Plus: MyoF Assay for Collagen IV Biomarker Activity (AID 2284247). To be noted: primary human lung fibroblasts. Put shortly: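 Lung fibroblasts (human primary) treated with chemicals were assayed after 24 h for Collagen IV using an ELISA, with DMSO serving as negative control and baseline for a positive-direction fit.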

Read-out in assay [3]: Monokine induced gamma interferon (MIG), CXCL9 (gene 4283)
The experiment in a line: BSK_KF3CT_MIG: BioMAP Diversity Plus: KF3CT Assay for Monokine induced gamma interferon (MIG) Biomarker Activity (AID 2284248). To be noted: primary human keratinocytes with fibroblasts. Put shortly: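 ELISA read-out of MIG after 24 h chemical exposure of human skin primary co-culture (keratinocytes, foreskin fibroblasts). Gain of signal relative to DMSO negative control was analysed.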

Read-out in assay [4]: Vascular cell adhesion molecule 1 (VCAM1), VCAM1 (gene 7412)
Briefly: BSK_BF4T_VCAM1: BioMAP Diversity Plus: BF4T Assay for Vascular cell adhesion molecule 1 (VCAM1) Biomarker Activity (AID 2284249). To be noted: primary human bronchial epithelial cells with fibroblasts. Put shortly: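 Cell-surface VCAM-1 quantified by ELISA after 24 h chemical exposure of human bronchial epithelial/dermal fibroblast co-cultures, with SRB staining in parallel wells for cytotoxicity; DMSO baseline, positive-direction fitting.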

Read-out in assay [5]: Collagen I, COL1A1 (gene 1277)
The experiment in a line: BSK_hDFCGF_CollagenI: BioMAP Diversity Plus: hDFCGF Assay for Collagen I Biomarker Activity (AID 2284250). As to conditions: primary human foreskin fibroblasts. Put shortly:
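Readout: Collagen I by ELISA after 24 h compound treatment of primary human foreskin fibroblasts. Endpoint analysed for increases relative to DMSO; total protein by SRB in parallel wells flagged cytotoxicity.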

Read-out in assay [6]: Interferon-inducible T-cell alpha chemoattractant (ITAC), CXCL11 (gene 6373)
Briefly: BSK_hDFCGF_ITAC: BioMAP Diversity Plus: hDFCGF Assay for Interferon-inducible T-cell alpha chemoattractant (ITAC) Biomarker Activity (AID 2284251). As to conditions: primary human foreskin fibroblasts. The protocol:
BSK_hDFCGF is a cell-based, multiplexed-readout assay that uses foreskin fibroblast, a human skin primary cell, with measurements taken at 24 hours after chemical dosing in a 96-well plate.BSK_hDFCGF_ITAC is an assay component measured in the BSK_hDFCGF assay. It measures I-TAC antibody related to regulation of gene expression using ELISA technology.Data from the assay component BSK_hDFCGF_ITAC was analyzed at the endpoint, BSK_hDFCGF_ITAC, in the positive analysis fitting direction relative to DMSO as the negative control and baseline of activity. Using a type of binding reporter, gain or loss-of-signal activity can be used to understand protein changes. To generalize the intended target to other relatable targets, this assay endpoint is annotated to the 'cytokine' intended target family, where the subfamily is 'chemotactic factor'.
(§1) The levels of cell surface (or secreted, indicated by the prefix "s") biomarker endpoints were measured by ELISA. Overt cytotoxicity to cells in confluent adherent cultures (all systems other than the BT system) was assessed by measuring total protein levels using sulforhodamine B (SRB) staining in parallel cultures at the time of biomarker measurements, indicated as SRB endpoints. For proliferation assays for adherent cell types, individual cell types are cultured at sub-confluence and relative cell numbers quantified by SRB staining at time points optimized for each system (48 h: 3C and CASM3C systems; 72 h: BT and HDF3CGF systems; 96 h: SAg system). SRB was performed by staining cells with 0.1% SRB after fixation with 10% TCA and reading wells at 560 nm.Viability and proliferation of PBMC (T cells) was quantified by Alamar Blue reduction for the SAg and BT systems. For PBMC viability (referred to as PBMC Cytotoxicity within the assay endpoint names), cells were plated (75,000/well in a 96-well plate) and then chemical samples added for 1 h before addition of activators, SEB and TSST-1 (20 ng/mL final concentration each). Cells were incubated for 90 h. Then, Alamar Blue (20 uL/well) (Invitrogen, Cat DAL1100) was added for 6 h, and the plates were read with a fluorescence microplate reader at 546/580 nm (excitation/emission). For PBMC proliferation, cells were plated and activated as above but incubated for only 16 h prior to addition of Alamar Blue. Plates were read after 6 h.

Read-out in assay [7]: Plasminogen activator inhibitor-1 (PAI1), SERPINE1 (gene 5054)
Briefly: BSK_KF3CT_PAI1: BioMAP Diversity Plus: KF3CT Assay for Plasminogen activator inhibitor-1 (PAI1) Biomarker Activity (AID 2284252). As to conditions: primary human keratinocytes with fibroblasts. Put shortly:
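In this co-culture of primary human keratinocytes and foreskin fibroblasts, PAI-1 was measured by ELISA at 24 h and fitted upward from DMSO.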

Read-out in assay [8]: Monocyte Chemoattractant Protein-1 (MCP1), CCL2 (gene 6347)
The experiment in a line: BSK_IMphg_MCP1: BioMAP Diversity Plus: IMphg Assay for Monocyte Chemoattractant Protein-1 (MCP1) Biomarker Activity (AID 2284253). As to conditions: primary human endothelial cells with macrophages. Put shortly:
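ELISA readout of MCP-1 at 24 hours in IMphg co-cultures of venular endothelial cells and macrophages, normalised to DMSO; parallel cultures stained with sulforhodamine B for overt cytotoxicity.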

Read-out in assay [9]: Interleukin-8 (IL8), CXCL8 (gene 3576)
The experiment in a line: BSK_KF3CT_IL8: BioMAP Diversity Plus: KF3CT Assay for Interleukin-8 (IL8) Biomarker Activity (AID 2284254). To be noted: primary human keratinocytes with fibroblasts. How it is done: BSK_KF3CT is a cell-based, multiplexed-readout assay that uses keratinocytes and foreskin fibroblasts, a human skin primary cell co-culture, with measurements taken at 24 hours after chemical dosing in a 96-well plate.BSK_KF3CT_IL8 is an assay component measured in the BSK_KF3CT assay. It measures IL-8 antibody related to regulation of gene expression using ELISA technology.Data from the assay component BSK_KF3CT_IL8 was analyzed at the endpoint, BSK_KF3CT_IL8, in the positive analysis fitting direction relative to DMSO as the negative control and baseline of activity. Using a type of binding reporter, gain or loss-of-signal activity can be used to understand protein changes. To generalize the intended target to other relatable targets, this assay endpoint is annotated to the 'cytokine' intended target family, where the subfamily is 'interleukins'.
as §1

Read-out in assay [10]: Macrophage Inflammatory Protein-1 Alpha (MIP1a), CCL3 (gene 6348)
The experiment in a line: BSK_IMphg_MIP1a: BioMAP Diversity Plus: IMphg Assay for Macrophage Inflammatory Protein-1 Alpha (MIP1a) Biomarker Activity (AID 2284255). As to conditions: primary human endothelial cells with macrophages. Put shortly: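 MIP-1a protein levels were quantified by ELISA after 24 h treatment of human endothelial cell–macrophage co-cultures, compared with DMSO. Parallel cultures were fixed with TCA and stained with 0.1% SRB to gauge overt cytotoxicity.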

As for `COP(=S)(OC)Oc1cc(Cl)c(Cl)cc1Cl`, the result in assay [1] and in [2] was inactive.
Take `O=S(=O)(c1ccc(Cl)cc1)c1ccc(Cl)cc1`: the outcome in [1] and in assay [2] was inactive.
What is called AC50 is the midpoint of the concentration-response curve, whichever way the signal moves. On to `Nc1ccc(-c2ccc(N)c(Cl)c2)cc1Cl`, for which the AC50 in [1] is 20 µM (active). Further, the outcome in [2] was inactive.
Regarding `ClC(Cl)=C(Cl)C(Cl)=C(Cl)Cl`, the outcome in assay [1] and in [2] was inactive.
Turning to `O=C(OC1CCCCC1)c1ccccc1C(=O)OC1CCCCC1`, the AC50 in [1] is 30.8 µM (active). The outcome in assay [2] was inactive.
As to `C(=NC1CCCCC1)=NC1CCCCC1`, the AC50 was 13.4 µM (active) in assay [1] and 12.4 µM (active) in assay [2].
Consider `CCOP(=S)(OCC)Oc1ccc(S(C)=O)cc1` (configuration not stated), for which the result in [1] and in assay [2] was inactive.
Regarding `CC(C)c1ccc(CO)cc1`, the outcome in assay [1] and in assay [2] was inactive.
For `CCNc1nc(NC(C)(C)C)nc(SC)n1`, in [1], the AC50 is 20 µM (active). In [2], the outcome was inactive.
For `CC(C)CCCCCCOC(=O)c1ccccc1C(=O)OCCCCCCC(C)C`, the result in [1] and in [2] was inactive.
Turning to `COP(=S)(OC)Oc1ccc(Sc2ccc(OP(=S)(OC)OC)cc2)cc1`, the outcome in assay [1] and in assay [2] was inactive.
With `O=[N+]([O-])c1ccc2c3c(cccc13)CC2`, the result in [1] and in assay [2] was inactive.
Consider `CCCCC(CC)CO[N+](=O)[O-]` (configuration not stated), for which the result in [1] and in assay [2] was inactive.
For `O=C(O)C(F)(F)C(F)(F)C(F)(F)C(F)(F)C(F)(F)C(F)(F)C(F)(F)C(F)(F)C(F)(F)C(F)(F)F`, the result in [1], in [5], in [8] and in [10] was inactive. In addition, the AC50 in assay [2] was 816 nM (active) and 843 nM (active); in [3], 6.52 µM (active) and 5.48 µM (active); in assay [4] it was 4.89 µM (active) and 5.89 µM (active); in [5], 3.39 µM (active); in assay [6] it was 5.59 µM (active); in [7], 2.66 µM (active) and 4.56 µM (active). Moreover, the AC50 in assay [9] is 3.33 µM (active) and 5.2 µM (active).
